HT1080 IDH1KD tx: toxicity to HT-1080 IDH1 knockdown cells (counter line); actives 2% (n = 360,000); HT-1080 IDH1 knockdown viability, ATP luminescence, 48 h; Potency, µM (titrated, usually from 46.1 µM), for inactives: at the top dose activity, negative = toxicity, actives largely listed as cytotoxic; AID 686971;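 note: 0% = DMSO wells and -100% = cell-free medium wells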
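IDH1KD HT-1080 cells, 750/well, RPMI + 5% FBS; compound pinned after 2 h settling; 48 h, 37 °C; CellTiter-Glo luminescence; % activity normalised to DMSO and no-cell wells; curves fitted, classed by r2 and efficacy.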
DT40 TDP1 no CPT: qHTS for Inhibitors of human tyrosyl-DNA phosphodiesterase 1 (TDP1): qHTS in cells in absence of CPT | DT40 Tdp1-/- hTDP1 cells, no CPT, ATP luminescence, 48 h | Potency, µM (titrated, usually from 46.2 µM), for the others: top-dose activity change, negative = growth inhibition, actives largely listed as inhibitors | actives 15% (n = 420,000) | AID 686978, 2013; note: % is set by controls: 0 for no effect and ±100 for the full control effect; nearly all actives have a fitted effect of over 55% in size
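Readout: luminescence from CellTiter-Glo after 30 min in the dark at RT. Cells: DT40 Tdp1-/- with stable hTDP1, 400/well. Exposure: compounds alone, ≥48 hr, 37 °C.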
HepG2 viability: kills HepG2 cells in TGF-b inhibitor counter-screen; HepG2 CAGA-GFP viability, ATP luminescence, 18 h; Potency, µM (doses to about 46.1 µM), inactives show top-dose activity change, negative = cytotoxicity, actives largely listed as cytotoxic; actives 0.76% (n = 410,000)
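CellTiter-Glo luminescence gave cytotoxicity after 18 hours at 37 degrees C. The cells were HepG2 CAGA-GFP in 1% FBS DMEM, stimulated with 500 pg/mL TGF-beta after compound addition. %Activity was normalised to no-cell wells (complete cell-killing) and DMSO (no toxicity), and curves were fitted and classified.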
TGFb SMAD3 inh: TGF-b pathway inhibition. HepG2 CAGA-GFP TGF-b/SMAD3 reporter, GFP fluorescence, 18 h; TGF-beta stimulated, 500 pg/mL final. Potency, µM (series often up to 46.1 µM), inactives show top-dose activity, negative = inhibition, most hits filed as inhibitors. actives 1.2% (n = 410,000). AID 588855; note: % is set by controls: 0 for no effect and ±100 for the full control effect; nearly all actives have a fitted effect of over 65% in size
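Smad-responsive CAGA-GFP expression was quantified in HEPG2 cells exposed to compounds and 500 pg/mL final TGF-beta for 18 h at 37 degrees C; unstimulated wells defined full inhibition.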
DT40 TDP1 CPT: DT40-hTDP1 cell growth loss with CPT. actives 12% (n = 420,000). AID 686979. chicken DT40 Tdp1-/-;hTDP1 cells + 20 nM CPT, ATP luminescence, 48 h. Potency, µM (top dose mostly 46.2 µM), for the others: top-dose activity change, negative = growth inhibition, usual class: inhibitors; note: % is set by controls: 0 for no effect and ±100 for the full control effect; nearly all actives have a fitted effect of over 55% in size
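Cell growth measured by CellTiter-Glo luminescence after a minimum 48 h, 37 C compound exposure with 20 nM CPT in Tdp1-knockout DT40 cells stably expressing hTDP1, seeded 400/well; qHTS titration format.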
HT1080NT lethal: kills 2HG-producing HT-1080-NT fibrosarcoma cells; HT-1080-NT fibrosarcoma viability, CellTiter-Glo ATP luminescence, 48 h; actives 1.6% (n = 360,000); Potency, µM (highest dose often 46.1 µM), for inactives: top-dose activity, negative = less viability, usual class: cytotoxic;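 note: NT is the 2HG producing partner of a matched IDH1 knockdown line; 0% = DMSO-treated cells and -100% = media-only wells without cells; nearly all actives have a fitted effect of over 55% in size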
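A 48-hour cytotoxicity screen used HT-1080-NT cells plated 2 hours before compound delivery. ATP-based CellTiter-Glo luminescence measured viability, normalized to DMSO and no-cell controls.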
* = called active by the depositor; ? = inconclusive; nt = no result given; [ ] = another dose, or the depositor's remark. An excerpt weighted towards active compounds, which were near 17% of everything screened. Calls come from the whole dose curve; as a rule, active = well fitted curve in the direction sought with a large enough effect; inconclusive = small, poorly fitted or top-dose-only effect, or another doubt; inactive = no such curve, though single readings can be large; an effect the other way counts as inactive or inconclusive. Potency is the fitted concentration of half-maximal effect.

SMILES | HT1080 IDH1KD tx | DT40 TDP1 no CPT | HepG2 viability | TGFb SMAD3 inh | DT40 TDP1 CPT | HT1080NT lethal
CSc1nnc(Cn2c(=O)sc3ccccc32)n1-c1ccccc1C | 0% | 18µM* | 2% | -1% | ? | 1%
O=C1NC(=O)C2C3OC(C(Br)C3Br)C12 (stereo unspecified) | 0% | 1% | -9% | -5% | 10% | 2%
CCOC(=O)c1cnc2ccc(C)cc2c1NCCN1CCOCC1 | -4% | -24% | -17% | 1% | -18% | -4%
COc1ccc(OC)c(C(=O)N2CCc3c(cnc(C)c3CNS(=O)(=O)N(C)C)C2)c1 | nt | -11% | nt | nt | 6%[9.04 µM] | nt
COc1ccccc1N(CC(=O)N1CCN(c2ccc(F)cc2)CC1)S(=O)(=O)c1ccc(C)cc1 | 5% | 18µM* | 6% | ? | 26µM* | 1%
CCOC(=O)c1nnc2c(-c3ccc(Cl)cc3)c(C)nn2c1C | nt | ? | -3% | 0% | ? | nt
CN(C(=O)c1ccco1)c1nc(-c2ccc(F)cc2)cs1 | 18% | -15% | 2% | 11% | 9% | 27%
Cc1ccc(NS(=O)(=O)c2ccc3c(c2)NC(=O)CO3)cc1Cl | -10% | ? | -16% | ? | 18µM* | -6%
COc1cccc(C(=O)Nc2ccc(C(=O)O)cc2)c1 | -13% | ? | -33% | -3% | -15% | -8%
O=C(Nc1ccc(Oc2cccc(C(F)(F)F)c2)nc1)c1ccccc1 | -12% | 13µM* | -10% | 0% | -29% | ?
O=c1sc2ccccc2c(=O)n1Cc1ccccc1F | 1% | -14% | -14% | -17% | 11% | 0%
Cc1ccc(C2CC(c3ccccc3)=NN2c2ccc(S(N)(=O)=O)cc2)cc1 (stereo unspecified) | ? | ? | -85% | ? | 29µM* | ?
CC1Cn2cc(C(=O)Nc3cccc(C(F)(F)F)c3)c(=O)c3c(Cl)ccc(c32)O1 (stereo unspecified) | nt | -12% | 2% | 1% | -8% | nt
CCOC(=O)c1ccc(NC(=O)NC2=NCCS2)cc1 | 2.3µM* | ? | -18% | -7% | -30% | 2.6µM*
C=CCN(C(=O)CCC(=O)O)C1CC(=O)N(c2ccc(OCCC)cc2)C1=O (stereo unspecified) | 17% | 26µM* | 4% | 1% | 23µM* | 14%
Cc1ccc(C2(C)NC(=O)N(CC(=O)Nc3ccccc3C(=O)NC3CCCC3)C2=O)cc1 (stereo unspecified) | 9% | -10% | 1% | -9% | 1% | 4%
OC(Cc1ccccc1Br)c1ncc(-c2cccc(C(F)(F)F)c2)[nH]1 (stereo unspecified) | 16µM* | 16µM* | -58% | ? | 23µM* | ?
Cc1ccc(C)c(CN2C(=O)c3ccccc3S(=O)c3ccc(C(=O)N4CCCCC4)cc32)c1 (stereo unspecified) | nt | 16µM* | 0% | ? | 16µM* | nt
CC(C)(C)Cc1c(C2CCCCC2)nc2ccc(Cl)cn12 | -17% | ? | -42% | ? | -6% | -14%
COc1ccc(C(=O)N(Cc2ccc(C(C)C)cc2)C2CCS(=O)(=O)C2)cc1 (stereo unspecified) | nt | 15µM* | -3% | 27% | ? | nt
COc1ccc(C(=O)NCC(c2cccnc2)N2CCc3ccccc3C2)cc1 (stereo unspecified) | nt | 21µM* | -47% | ? | 12µM* | nt
C/C(=N\Nc1nnc(-c2ccccc2)c(-c2ccccc2)n1)c1cccc([N+](=O)[O-])c1 | 24% | 8.2µM* | 4% | -10% | 7.3µM* | 20%
